Data as given in PubChem BioAssay (NCI).
Compounds without any hit were thinned out: in the full panel of roughly 83,000, 20% have a hit.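 A percent growth of 40 corresponds to 60% growth inhibition; 0 means no net growth; -100 means all cells died. Active threshold: below 10.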 Values without a mark were called inactive. Calls of active or inactive are those of the source.

Each compound was assayed on MOLT-4 leukemia (assay: NCI-60 one-dose screen, 48 h (100 = growth as untreated, 0 = no growth, -100 = all killed)). Conditions: 10 µM unless noted.
C[C@H]1C=C(C[C@@H](O)CCCCCCCCCC[C@@H](O)[C@H]2CCC(=O)O2)C(=O)O1 was tested, and the growth was 112%.
For S=c1ssnc1-c1ccccn1, the growth was 0.997% (active).
CC1(C)N=C(N)N=C(N)N1c1cccc(CCCCc2ccccc2)c1 was tested, and the growth was -35.9% (active).
For O=[N+]([O-])c1cccc2cc(S(=O)(=O)O)ccc12, the growth was 85.5%.
With CCOc1cccc(Nc2nc(N)nc3[nH]c4ccc(O)cc4c23)c1 the growth was 53.9%.
Compound NN=C(c1ccc(Cl)cc1)c1ccc(Cl)cc1 has a growth of 97.8%.
For O=C(N/N=C1\SCC(=O)N1c1ccccc1)c1cc(-c2cc3ccccc3o2)nn1-c1ccccc1, the growth was 87%.
Work on COc1ccc(N)c(S)c1 yielded a growth of 91%.
Nn1c(SCC(=O)Nc2cc(Cl)c(Cl)cc2Cl)nnc1-c1cc(F)c(Cl)cc1Cl gave a growth of 84.8%.
COc1cc(-c2nc3sc(C)cn3c2/C=C2\C(=O)Nc3ccccc32)c(Br)c(OC)c1OC gave a growth of 39.9%.
Compound CC(=S)Nc1ccccc1 has a growth of 103%.
For O=C(Nc1ccc(Cl)c(Cl)c1)Nc1ccc(Cl)c([N+](=O)[O-])c1, the growth was -30.9% (active).
In the case of CCOC(=O)C(C)(CSSCC(C)(NC(=O)c1ccc2ccccc2c1)C(=O)OCC)NC(=O)c1ccc2ccccc2c1 (configuration not stated), the growth is reported as 53.1%.
Compound O=C(NC(=S)Nc1ccc(Cl)cc1)c1ccccc1 has a growth of 72.8%.
In the case of CSc1nc(N)nc2c1ncn2C, the growth is reported as 87.6%.
For O=C(O)c1cc2ccccc2cc1Nc1ccccc1, the growth was 91.1%.
O=C1CN(CCN2CC(=O)NC(=O)C2)CC(=O)N1 gave a growth of 28.5%.
